# Experimental data as given in PubChem BioAssay AID687010 (National Center for Advancing Translational Sciences (NCATS), 2013).
# Active and inactive are the calls of the source.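 How the source made its calls: active means a significant rise in survival of treated spinal muscular atrophy model mice compared with vehicle-treated controls; inactive means no significant rise in survival.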
# Test: Extended Characterization of SMN2 Inhibitors: Survival Studies
# Conditions: SMNdelta7 SMA mice, 50 mg/kg i.p. twice daily
# Excerpt: Spinal muscular atrophy (SMA) is caused by insufficient levels of the survival motor neuron protein SMN. The SMN locus on chromosome 5q13 contains two inverted copies of SMN called SMN1 and SMN2 which are 99% identical at the amino acid level. SMN1 is a fully functional protein and SMN2 skips exon 7 90% of the time. Skipping of exon 7 produces non-functional protein product. 10% of the SMN2 protein includes exon 7 and is fully functional. In the SMA disease state, mutations in the SMN1 locus are the cause of the disease state. Because only 10% of SMN2 is of the fully functional form, it is not sufficient to overcome the deficiency produced by the loss of the SMN1 product. A therapy that either increase the amount of SMN2 product made or to increase the inclusion of exon 7 has been proposed for the treatment of SMA. We have previously filed a probe report and have now done further SAR and further characterized the resulting compounds in mice studies. […]
# Studies were approved by the National Institute of Neurological […] and Stroke Animal Care Committee and performed in accordance with the National Institutes of Health Guide for the Care and Use of Laboratory Animals. […] For survival studies, litters were maintained and kept with the mother until P21, after which if any SMA pups survived they were weaned and continued to be monitored.
row,SMILES,outcome
1,O=C(O)C1CCN(c2ncc(-c3ccc4c(c3)OCCCO4)s2)CC1,active; yes
